A number with no mark means an inactive call.
Test system: Vero E6 infected with SARS-CoV-2
Experiment: inhibition of SARS-CoV-2 cytopathic effect; higher = more antiviral protection, active = above 15
Conditions: 48 h

| SMILES | inhibition of SARS-CoV-2 cytopathic effect (1 nM) [%] | inhibition of SARS-CoV-2 cytopathic effect (8.33 nM) [%] | inhibition of SARS-CoV-2 cytopathic effect (100 nM) [%] | inhibition of SARS-CoV-2 cytopathic effect (833.33 nM) [%] | inhibition of SARS-CoV-2 cytopathic effect (10000 nM) |
| --- | --- | --- | --- | --- | --- |
| CC(Cc1ccccc1)(NC(=O)CN)c1ccccc1 (stereo not given) [remacemide] | 0.2 | 0.62 | -0.89 | 0.88 | 0.24% |
| CN(C)c1ccc(C(=C2C=CC(=[N+](C)C)C=C2)c2ccc(N(C)C)cc2)cc1 [crystal-violet] | -0.43 | 1.49 | 0.27 | -11.4 | -22.8% |
| CCC(NC(C)C)C(O)c1ccc(O)c2[nH]c(=O)ccc12 (stereo not given) [procaterol] | -1.54 | 0.18 | -2.76 | -0.33 | -1.47% |
| OCc1cccnc1 [nicotinyl-alcohol-tartrate] | -0.34 | -0.51 | -0.17 | 0.73 | -0.73% |
| O=Cc1cn(Cc2ccc(Cl)cc2)c2ccccc12 [oncrasin-1] | 1.13 | -1.86 | 2.77 | 2.11 | 2.76% |
| COc1ccc(CCCO[C@@H](Cn2ccnc2)c2ccc(OC)cc2)cc1 | -4.38 | -5.95 | -10.2 | -1.69 | 0.39% |
| CC(=O)Nc1nc2c(Oc3cc(-c4ccc(C(F)(F)F)cc4)ncn3)cccc2s1 | 1.07 | 0.66 | 2.03 | 2.31 | 1.83% |
| CN1CCN2c3c(cccc31)[C@@H]1CN(CCCC(=O)c3ccc(F)cc3)CC[C@@H]12 [lumateperone] | -2.67 | 2.96 | 2.88 | 2.75 | 2.86% |
| NCC1OC(C23CC4CC(CC(C4)C2)C3)Cc2c1ccc(O)c2O (stereo not given) | 0.67 | 0.56 | 2.31 | 1.57 | -6.39% |
| C=C[C@]1(C)CC[C@@H](C(=C)C)C[C@H]1C(=C)C [beta-elemene] | 2.14 | 1.03 | 0.39 | 0.7 | 0.82% |
| O=C(Nc1ccccc1)Nc1ccc(-c2ccc(C(=O)[C@@H]3CCC[C@@H]3C(=O)O)cc2)cc1 | -1.33 | 1.31 | 3.77 | 1.06 | -1.53% |
| O=C(O)Cc1ccc(CCNS(=O)(=O)c2ccc(Cl)cc2)cc1 [daltroban] | -0.21 | 3.04 | -1.18 | -0.76 | 1.78% |
| C=C1/C(=C\C=C2/CCC[C@]3(C)[C@@H]([C@H](C)/C=C/C=C/C(O)(CC)CC)CC[C@@H]23)C[C@@H](O)C[C@@H]1O [seocalcitol] | -3.06 | -2.2 | -0.09 | 1.95 | 1.01% |
| CCCn1c(=O)c(C)cn2nc(N)nc12 | 3.43 | 2.31 | -0.1 | 2.28 | -2.15% |
| Nc1nc(OCC2CCCCC2)c2nc[nH]c2n1 | 1.06 | 0.95 | -3.55 | 1.35 | -1.27% |
| CCOC(=O)CC(=O)N1CCSC1COc1ccccc1OC (stereo not given) [moguisteine] | -0.34 | 0.03 | -3.76 | -0.38 | 0.52% |
| CCOC(=O)c1ncn2c1CN(C)C(=O)c1cc(F)ccc1-2 [flumazenil] | -5.56 | -4.56 | -4.89 | -4.65 | -1.96% |
| O=C1CC2(CCCC2)CC(=O)N1CCCCNC[C@H]1COc2ccccc2O1 (racemic) | 2.83 | -1.41 | -1.75 | -0.98 | -5.48% |
| Cc1cccc(C)c1NC(=O)/N=C1\CCCN1C [xilobam] | -1.73 | -0.97 | 1.82 | -0.83 | 1.68% |
| CC(NCCc1ccc(O)cc1)C(O)c1ccc(O)cc1 (stereo not given) [ritodrine] | 0.34 | -0.09 | 1.29 | -2.19 | -1.02% |
| COc1ccc2c(c1)/C(=C/c1cnc[nH]1)C(=O)N2 | 0.21 | -1.7 | -1.87 | 4.89 | 6.28% |

| SMILES | inhibition of SARS-CoV-2 cytopathic effect (1 nM) [%] | inhibition of SARS-CoV-2 cytopathic effect (8.33 nM) [%] | inhibition of SARS-CoV-2 cytopathic effect (100 nM) [%] | inhibition of SARS-CoV-2 cytopathic effect (833.33 nM) [%] | inhibition of SARS-CoV-2 cytopathic effect (10000 nM) |
| --- | --- | --- | --- | --- | --- |
| CCc1nc(C)ccc1O [emoxipin] | 1.2 | 3.95 | 1.53 | 0.68 | 1.33% |
| CC1(C)S[C@@H]2[C@H](NC(=O)[C@H](N)c3ccccc3)C(=O)N2[C@H]1C(=O)O [ampicillin] | 0.57 | 1.76 | -0.8 | -1.53 | 0.38% |
| Cc1ccc2nc(NCCN)c3ncc(C)n3c2c1 | -1.03 | -0.71 | -2.54 | 0.69 | -11.4% |
| Cc1cc2c(F)c(Oc3ncnn4cc(OC[C@@H](C)OC(=O)[C@H](C)N)c(C)c34)ccc2[nH]1 [brivanib-alaninate] | -0.11 | 4.65 | 1.96 | -0.19 | -7.17% |
| N=C(N)c1ccc(/N=N/Nc2ccc(C(=N)N)cc2)cc1 [diminazene-aceturate] | 0.66 | -1.51 | -3.27 | -14 | 2.42% |
| CCCCc1ccc2[nH]c(NC(=O)OC)nc2c1 [parbendazole] | 0.24 | 0.63 | -0.29 | -0.99 | -1.63% |
| COc1ccc2cccc(N3CCN(CCNC(=O)c4ccc(F)cc4)CC3)c2c1 | -1.86 | -0.57 | 0.77 | 0.7 | -3.37% |
| Cc1cc(NC(=O)NCCN2CCC(O)(Cc3ccccc3)CC2)c2ccccc2n1 [palosuran] | -0.45 | 0.24 | 0.95 | 2.2 | 1.86% |
| CN(Cc1ccc(C(C)(C)C)cc1)Cc1cccc2ccccc12 [butenafine] | 0.43 | 3.81 | 0.84 | 2.62 | 4.56% |
| CN(C)c1ccccc1CN1CCCN(Cc2ccccc2N(C)C)C1c1ccncc1 | 0.09 | 1.84 | 0.14 | 0.48 | 21% (active) |
| Oc1ccc(Cl)cc1Cc1cc(Cl)ccc1O [dichlorophen] | -4.53 | 0.22 | -2.85 | -2.86 | 1.46% |
| CN1C(=O)N(C)C2C1N(C)C(=O)N2C (stereo not given) [mebicar] | -5.8 | -1.8 | -3.06 | -1.23 | -2.18% |
| COc1cccc(C=NCCN=Cc2cccc(OC)c2[O-])c1[O-].[Cl-].[Mn+3] | 2.33 | 1.86 | 0.89 | 1.11 | 14.1% |
| N[C@@H](CC(=O)N1CCn2c(nnc2C(F)(F)F)C1)Cc1cc(F)c(F)cc1F [sitagliptin] | -0.24 | 1.03 | 2.43 | 3.7 | 1% |
| CCOC(=O)[C@H](CCc1ccccc1)N[C@@H](C)C(=O)N1[C@H](C(=O)O)C[C@@H]2CCC[C@@H]21 [ramipril] | -0.55 | -0.01 | -0.53 | 5.34 | -2.38% |
| CCC(=O)OCC(=O)[C@@]1(OC(=O)CC)[C@@H](C)C[C@H]2[C@@H]3CCC4=CC(=O)C=C[C@]4(C)[C@@]3(Cl)[C@@H](O)C[C@@]21C [beclomethasone-dipropionate] | -9.44 | -9.23 | -11.4 | -9.54 | -6.97% |
| Cc1c(N(C)C)c(=O)n(-c2ccccc2)n1C [amidopyrine] | -14.8 | -9.18 | -12 | -13.2 | -11.7% |
| COc1cc2c(cc1OC)[C@@]13CCN4CC5=CCO[C@H]6CC(=O)N2[C@H]1[C@H]6[C@H]5C[C@H]43 [brucine] | 7.12 | 1.25 | 3.51 | 2.71 | 0.47% |
| Fc1ccc(Cn2c(NC3CCNCC3)nc3ccccc32)cc1 [tecastemizole] | -7.23 | -9.9 | -11.8 | -8.85 | -8.1% |
| COc1ccc(-c2nc3cc(C4=NNC(=O)CC4C)ccc3[nH]2)cc1 (stereo not given) [pimobendan] | 2.75 | -1.84 | -1.74 | -1.51 | -0.67% |

— the supplement of paper PMC13380429
